From PubChem BioAssay
Hits are enriched below; roughly 19% of the tested compounds scored in any of these assays.
TDP1 block: blocks human tyrosyl-DNA phosphodiesterase 1 | AID 485290 | Potency, µM (top dose mostly 130 µM), inactives show top-dose activity change, negative = inhibition, usual class: inhibitors | recombinant TDP1, AlphaScreen DNA substrate cleavage | 350,000 tested, 0.28% active; note: potency is the fitted concentration of half-maximal effect; % is set by controls: 0 for no effect and ±100 for the full control effect; nearly all actives have a fitted effect of over 40% in size
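Steps: enzyme plus compound, 15 min RT; add biotin/phosphotyrosine-FITC oligonucleotide (15 nM final), react 5 min; add donor/acceptor beads (10 ug/ml final), 10 min; read AlphaScreen. Tdp1 at 1 nM final.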
HepG2 viability: kills HepG2 cells in TGF-b inhibitor counter-screen | HepG2 CAGA-GFP viability, ATP luminescence, 18 h | Potency, µM (top dose mostly 46.1 µM), inactives show at the top dose activity change, negative = cytotoxicity, usual class: cytotoxic | 410,000 tested, 0.76% active | AID 588856; note: potency is the fitted concentration of half-maximal effect
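CellTiter-Glo luminescence gave cytotoxicity after 18 hours at 37 degrees C. The cells were HepG2 CAGA-GFP in 1% FBS DMEM, stimulated with 500 pg/mL TGF-beta after compound addition. %Activity was normalised to no-cell wells (complete cell-killing) and DMSO (no toxicity), and curves were fitted and classified.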
IL-1B inflam inh: inhibitors of inflammasome signaling (IL-1 beta secretion). activity change, % at 57.5 µM. 360,000 tested, 4.7% active. AID 743279. THP-1 LPS/ATP IL-1B secretion, AlphaLISA, 16 h; stronger effect = lower value; in the data active = activity change below about -50%; inconclusive = mostly about -30% to -49%; note: % is set by controls: 0 for no effect and ±100 for the full control effect
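THP-1 cells pretreated 1 hr with compounds (up to 57.5 uM final), then stimulated with LPS (250 ng/mL final) plus ATP (1.25 mM final); secreted IL-1B measured by AlphaLISA after 16 hr, decreased signal indicating inhibition.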
DT40 TDP1 no CPT: qHTS for Inhibitors of human tyrosyl-DNA phosphodiesterase 1 (TDP1): qHTS in cells in absence of CPT; Potency, µM (doses to about 46.2 µM), for the others: at the top dose activity change, negative = growth inhibition, actives largely listed as inhibitors; 420,000 tested, 15% active; DT40 Tdp1-/- hTDP1 cells, no CPT, ATP luminescence, 48 h; note: potency is the fitted concentration of half-maximal effect; % is set by controls: 0 for no effect and ±100 for the full control effect; nearly all actives have a fitted effect of over 55% in size
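Chicken DT40 Tdp1-/- cells complemented with human TDP1, screened without camptothecin (DMSO vehicle only), 400 cells/well. Compounds pin-transferred, cells incubated at 37 °C for at least 48 hr. Growth read as ATP-dependent luminescence (CellTiter-Glo, 30 min at RT).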
TGFb inhibitor: inhibitors of TGF-b signaling; HepG2 CAGA-GFP TGF-b/SMAD3 reporter, GFP fluorescence, 18 h; TGF-beta stimulated, 500 pg/mL final; Potency, µM (top dose mostly 46.1 µM), inactives show at the highest dose activity, negative = inhibition, hits mostly inhibitors; 410,000 tested, 1.2% active; AID 588855; note: potency is the fitted concentration of half-maximal effect; % is set by controls: 0 for no effect and ±100 for the full control effect; nearly all actives have a fitted effect of over 65% in size
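Inhibition of TGF-beta-driven CAGA-GFP reporter expression in HEPG2 cells is measured by cellular GFP fluorescence after 18 h stimulation with 500 pg/mL recombinant TGF-beta in 1% FBS medium at 37 degrees C.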
DT40 TDP1 CPT: DT40-hTDP1 cell growth loss with CPT | 420,000 tested, 12% active | Potency, µM (doses to about 46.2 µM), without a hit: top-dose activity change, negative = growth inhibition, hits mostly inhibitors | chicken DT40 Tdp1-/-;hTDP1 cells + 20 nM CPT, ATP luminescence, 48 h; note: potency is the fitted concentration of half-maximal effect; % is set by controls: 0 for no effect and ±100 for the full control effect; nearly all actives have a fitted effect of over 55% in size
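Cell growth measured by CellTiter-Glo luminescence after a minimum 48 h, 37 C compound exposure with 20 nM CPT in Tdp1-knockout DT40 cells stably expressing hTDP1, seeded 400/well; qHTS titration format.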
* = called active by the depositor; u = inconclusive; x = not tested or not shown; [ ] = dose if it differs, or a comment. Unless noted, calls come from the whole dose curve; as a rule, active = well fitted curve in the direction sought with a large enough effect; inconclusive = small, poorly fitted or top-dose-only effect, or another doubt; inactive = no such curve, though single readings can be large; an effect the other way counts as inactive or inconclusive.

SMILES | TDP1 block | HepG2 viability | IL-1B inflam inh | DT40 TDP1 no CPT | TGFb inhibitor | DT40 TDP1 CPT
CC(=O)N1CCc2c(sc3c2c(=O)n(-c2cc(Cl)ccc2C)c(=O)n3C)C1 | 1% | -26% | x | -9% | 2% | 0%
CNC(=S)N/N=C/c1cn(CCOc2ccc(OC)cc2)c2ccccc12 | 8% | -21% | -22 | 7.3µM* | 0% | 8.2µM*
O=C(c1csnn1)N1CCC2(CCN(Cc3cc(C(F)(F)F)cc(C(F)(F)F)c3)CC2)CC1 | x | x | x | 23µM* | x | u
CCOc1ccc(C2C(C(=O)OC)=CN(C(C)c3ccccc3)C=C2C(=O)OC)cc1 (centres undefined) | x | -8% | -9 | 21µM* | -30% | u
CCCCN(C=O)c1c(CC)nc2c(OCC3CCCCC3)cccn12 | x | -39% | -4 | 9.2µM* | 13µM* | 21µM*
Cc1cccc(C(=O)N(c2ccccn2)C(C)c2ccco2)c1 (centres undefined) | 2% | 26% | 11 | u | -14% | u
C=Cn1cc[n+](CC(=O)c2ccc(Br)cc2)c1 | 2% | 8% | 31 | u | -3% | u
Cc1ccc(-c2nn(C)c(=O)c3ccccc23)cc1S(=O)(=O)NCCN(C)C | 0% | -8% | -8 | u | -12% | 1%
CC(Oc1ccc(Cl)cc1Cl)C(=O)NN=C1CCN(C)CC1 (centres undefined) | 1% | -6% | -18 | -24% | -5% | -13%
COC(=O)c1ccc(NC2(C#N)C(=O)Nc3ccccc32)cc1 (centres undefined) | 5% | -3% | 7 | 23µM* | -8% | u
O=C1Cc2ccccc2Sc2c(OCCN3CCCCC3)cccc21 | 0% | -22% | -72* | u | 1% | u
CC(C)c1ccc(C(=O)N(c2ccccn2)C(C)c2ccco2)cc1 (centres undefined) | 3% | -1% | 15 | 23µM* | 6% | u
N#Cc1cccc(-c2cncnc2NCc2ccccc2)c1 | x | x | x | -17% | x | -8%
COC(=O)c1c(NC(=O)/C(C#N)=C/c2ccc(OC)cc2)sc2c1CCC2 | 0%[12.3 µM] | 6% | x | -7% | 0% | 8%
COc1ccc(CNCCCSc2nnnn2C)c(OC)c1 | -11% | 6% | x | -23% | -4% | -4%
O=C(COC(=O)CNC(=O)c1ccc(Cl)cc1Cl)NCc1ccco1 | -8%[0.505 µM] | 0% | 6 | -6% | 3% | -14%
COc1cc(-c2ccc(Cl)cn2)cc2c1OCCN(S(=O)(=O)C[C@]13CC[C@H](CC1=O)C3(C)C)C2 | x | x | x | -6% | x | 13%[9.04 µM]
Cc1ccc(Cl)cc1NC(=O)c1sc2nc(-c3ccccc3)cn2c1C | 2% | -4% | x | 15µM* | 6% | 21µM*
CC(C)(C)OC(=O)N1CCC(c2c(C(=O)NCCN3CCOCC3)cnn2-c2cccc(F)c2)CC1 | 2% | -10% | x | -26% | -14% | -26%
Nc1ccc(CNC(=O)c2cc3cc(Cl)ccc3nc2N)cc1 | x | x | 15 | u | x | u
